Laboratory results as given in PubChem BioAssay (NCATS).
Inconclusive results are not listed. Activity calls are given as the source filed them. The call rests on the fitted dose curve; in most records, active means well fitted curve in the direction sought with a large enough effect; inconclusive means small, poorly fitted or top-dose-only effect, or another doubt; inactive means no such curve, though single readings can be large; an effect the other way counts as inactive or inconclusive.

Key:
MCC-13 = assay: qHTS assay to identify novel small-molecules to repurpose for Merkel cell carcinoma treatment (AID 1296009); settings: MCC and control cell lines, CellTiter-Glo viability, 72 h; series mostly up to 46 µM; further: nearly all actives have a fitted effect of over 60% in size
In short: (§1)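 After compound transfer in DMSO, plates were kept 72 hr at 37 degree celsius. Luminescent ATP signal from CellTiter-Glo served as viability measure, normalized against DMSO and no-cell controls.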

MCC-26 = assay: as above; settings: MCC and control cell lines, CellTiter-Glo viability, 72 h; series mostly up to 46 µM
In short: as §1

MKL-1 = assay: as above; settings: MCC and control cell lines, CellTiter-Glo viability, 72 h; series mostly up to 46 µM
In short: as §1

MKL-2 = assay: as above; settings: MCC and control cell lines, CellTiter-Glo viability, 72 h; series mostly up to 46 µM
In short: as §1

UISO = assay: as above; settings: MCC and control cell lines, CellTiter-Glo viability, 72 h; series mostly up to 46 µM
In short: as §1

WaGa = assay: as above; settings: MCC and control cell lines, CellTiter-Glo viability, 72 h; series mostly up to 46 µM
In short: as §1

C33A = assay: Primary qHTS to identify gynecologic anti-cancer compounds using libraries of approved drugs and bioactive compounds (AID 1345084); settings: Gynecologic cancer cell panel viability, ATPlite luminescence, 48 h; series mostly up to 57.5 µM; further: nearly all actives have a fitted effect of over 55% in size
In short: (§2)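 48 h compound exposure at 37 C, 5% CO2; five-point qHTS. ATPlite luminescence readout of cell ATP.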

CAOV3 = assay: as above; settings: Gynecologic cancer cell panel viability, ATPlite luminescence, 48 h; series mostly up to 57.5 µM
In short: as §2

CASKI = assay: as above; settings: Gynecologic cancer cell panel viability, ATPlite luminescence, 48 h; series mostly up to 57.5 µM
In short: as §2

Es-2 = assay: as above; settings: Gynecologic cancer cell panel viability, ATPlite luminescence, 48 h; series mostly up to 57.5 µM
In short: as §2

HeLa = assay: as above; settings: Gynecologic cancer cell panel viability, ATPlite luminescence, 48 h; series mostly up to 57.5 µM
In short: as §2

Hek293T = assay: as above; settings: Gynecologic cancer cell panel viability, ATPlite luminescence, 48 h, control line for the selectivity index; series mostly up to 57.5 µM
In short: as §2

JEG-3 = assay: as above; settings: Gynecologic cancer cell panel viability, ATPlite luminescence, 48 h; series mostly up to 57.5 µM
In short: as §2

OV90 = assay: as above; settings: Gynecologic cancer cell panel viability, ATPlite luminescence, 48 h; series mostly up to 57.5 µM
In short: as §2

PA-1 = assay: as above; settings: Gynecologic cancer cell panel viability, ATPlite luminescence, 48 h; series mostly up to 57.5 µM
In short: as §2

SKOV3 = assay: as above; settings: Gynecologic cancer cell panel viability, ATPlite luminescence, 48 h; series mostly up to 57.5 µM
In short: as §2

Tov-21-G = assay: as above; settings: Gynecologic cancer cell panel viability, ATPlite luminescence, 48 h; series mostly up to 57.5 µM
In short: as §2

Tov112D = assay: as above; settings: Gynecologic cancer cell panel viability, ATPlite luminescence, 48 h; series mostly up to 57.5 µM
In short: as §2

[1] = Drug repurposing screens with cells derived from glioblastoma tumor samples (AID 1345199); settings: GBM patient neurospheres viability, ATP luminescence, 48 h; further: nearly all actives have a fitted effect of over 40% in size
In short: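 Four patient lines of CD133+ GBM neurospheres were screened at several concentrations; hits were retested in those lines plus three slower-growing GBM lines, using 48-hour treatment and ATP-based viability.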

[2] = at 45.9 µM (top of the series), tumour line B
[3] = at 45.9 µM (top of the series), tumour line D
[4] = at 46 µM (top of the series), tumour line A
[5] = at 46.1 µM (top of the series), tumour line C
[6] = at 20 µM (top of the series), tumour line C
[7] = at 21.2 µM (top of the series), tumour line B
[8] = at 21.2 µM (top of the series), tumour line D
[9] = at 21.3 µM (top of the series), tumour line A
On the % scale 0 is the no-effect control and ±100 the full control effect.

Cc1cccc(Nc2ccccc2C(=O)O)c1C
inactive: outcome (MCC-13) | outcome (MCC-26) | outcome (MKL-1) | outcome (MKL-2) | outcome (UISO) | outcome (WaGa) | outcome (C33A) | outcome (CAOV3) | outcome (CASKI) | outcome (Es-2) | outcome (HeLa) | outcome (Hek293T) | outcome (JEG-3) | Potency (OV90) | outcome (PA-1) | outcome (SKOV3) | outcome (Tov-21-G) | outcome (Tov112D) | activity, negative = cell killing [1, 2] -15.4% | activity, negative = cell killing [1, 3] -14.4% | activity, negative = cell killing [1, 4] -20% | activity, negative = cell killing [1, 5] -15.4%

O=C(/C=C/c1ccccc1)OCc1ccccc1
inactive: outcome (MCC-13) | outcome (MCC-26) | outcome (MKL-1) | outcome (MKL-2) | outcome (UISO) | outcome (WaGa) | outcome (C33A) | outcome (CAOV3) | outcome (CASKI) | outcome (Es-2) | outcome (HeLa) | outcome (Hek293T) | outcome (JEG-3) | Potency (OV90) | outcome (PA-1) | outcome (SKOV3) | outcome (Tov-21-G) | outcome (Tov112D) | activity, negative = cell killing [1, 2] -5.75% | activity, negative = cell killing [1, 3] -8.15% | activity, negative = cell killing [1, 4] -17.7% | activity, negative = cell killing [1, 5] -14.4%

COc1ccc(-c2cc(=O)c3c(O)cc(O[C@@H]4O[C@H](CO[C@@H]5O[C@@H](C)[C@H](O)[C@@H](O)[C@H]5O)[C@@H](O)[C@H](O)[C@H]4O)cc3o2)cc1O
inactive: outcome (MCC-13) | outcome (MCC-26) | outcome (MKL-1) | outcome (MKL-2) | outcome (UISO) | outcome (WaGa) | outcome (C33A) | outcome (CAOV3) | outcome (CASKI) | outcome (Es-2) | outcome (HeLa) | outcome (Hek293T) | outcome (JEG-3) | Potency (OV90) | outcome (PA-1) | outcome (SKOV3) | outcome (Tov-21-G) | outcome (Tov112D) | activity, negative = cell killing [1, 2] -6.79% | activity, negative = cell killing [1, 3] 0.355% | activity, negative = cell killing [1, 4] -29.8% | activity, negative = cell killing [1, 5] 3.81%

C[C@@H](c1ncncc1F)C(O)(Cn1cncn1)c1ccc(F)cc1F (stereo partly drawn)
inactive: outcome (MCC-13) | outcome (MCC-26) | outcome (MKL-1) | outcome (MKL-2) | outcome (UISO) | outcome (WaGa) | outcome (C33A) | outcome (CAOV3) | outcome (CASKI) | outcome (Es-2) | outcome (HeLa) | outcome (Hek293T) | outcome (JEG-3) | outcome (PA-1) | outcome (SKOV3) | outcome (Tov-21-G) | outcome (Tov112D) | activity, negative = cell killing [1, 2] -6.32% | activity, negative = cell killing [1, 3] -23.3% | activity, negative = cell killing [1, 5] 6.65%

OCC(O)CS (stereo not drawn)
inactive: outcome (MCC-13) | outcome (MCC-26) | outcome (MKL-1) | outcome (MKL-2) | outcome (UISO) | outcome (WaGa) | outcome (C33A) | outcome (CAOV3) | outcome (CASKI) | outcome (Es-2) | outcome (HeLa) | outcome (Hek293T) | outcome (JEG-3) | Potency (OV90) | outcome (PA-1) | outcome (SKOV3) | outcome (Tov-21-G) | outcome (Tov112D) | activity, negative = cell killing [1, 2] -7.05% | activity, negative = cell killing [1, 3] -1.81% | activity, negative = cell killing [1, 4] -9.33% | activity, negative = cell killing [1, 5] -1.31%

NC(N)=NCCN1CCCCCCC1
inactive: activity change, negative = cytotoxicity (MCC-13) 12.6% [at 0.597 µM] | activity change, negative = cytotoxicity (MCC-26) 12.5% [at 0.597 µM] | activity change, negative = cytotoxicity (MKL-1) 13.2% [at 0.597 µM] | activity change, negative = cytotoxicity (MKL-2) 3.8% [at 0.597 µM] | activity change, negative = cytotoxicity (UISO) 18% [at 0.597 µM] | activity change, negative = cytotoxicity (WaGa) 12.9% [at 0.597 µM] | activity change, negative = cytotoxicity (C33A) 9.99% [at 0.462 µM] | activity change, negative = cytotoxicity (CAOV3) -2.11% [at 0.462 µM] | activity change, negative = cytotoxicity (CASKI) -2.55% [at 0.462 µM] | activity change, negative = cytotoxicity (Es-2) -4.19% [at 0.462 µM] | activity change, negative = cytotoxicity (HeLa) 0.1% [at 0.462 µM] | activity change, negative = cytotoxicity (Hek293T) -4.03% [at 0.462 µM] | activity change, negative = cytotoxicity (JEG-3) -3.39% [at 0.462 µM] | activity change, negative = cytotoxicity (OV90) -3.97% [at 0.462 µM] | activity change, negative = cytotoxicity (PA-1) 8.5% [at 0.462 µM] | activity change, negative = cytotoxicity (SKOV3) 6.07% [at 0.462 µM] | activity change, negative = cytotoxicity (Tov-21-G) 1.66% [at 0.462 µM] | activity change, negative = cytotoxicity (Tov112D) 3.26% [at 0.462 µM] | activity, negative = cell killing [1, 6] -8.56% | activity, negative = cell killing [1, 7] -5.86% | activity, negative = cell killing [1, 8] 12.5% | activity, negative = cell killing [1, 9] -16.2%

CCc1cccc(CC)c1NC(=O)CN(CC(=O)O)CC(=O)O
inactive: outcome (MCC-13) | outcome (MCC-26) | outcome (MKL-1) | outcome (MKL-2) | outcome (UISO) | outcome (WaGa) | outcome (C33A) | outcome (CAOV3) | outcome (CASKI) | outcome (Es-2) | outcome (HeLa) | outcome (Hek293T) | outcome (JEG-3) | Potency (OV90) | outcome (PA-1) | outcome (SKOV3) | outcome (Tov-21-G) | outcome (Tov112D) | activity, negative = cell killing [1, 6] -11.2% | activity, negative = cell killing [1, 7] -2.25% | activity, negative = cell killing [1, 8] -7.08% | activity, negative = cell killing [1, 9] -26%

COc1ccc(NS(=O)(=O)c2ccc(N)cc2)nn1
inactive: outcome (MCC-13) | outcome (MCC-26) | outcome (MKL-1) | outcome (MKL-2) | outcome (UISO) | outcome (WaGa) | outcome (C33A) | outcome (CAOV3) | outcome (CASKI) | outcome (Es-2) | outcome (HeLa) | outcome (Hek293T) | outcome (JEG-3) | outcome (PA-1) | outcome (SKOV3) | outcome (Tov-21-G) | outcome (Tov112D) | activity, negative = cell killing [1, 6] -22.2% | activity, negative = cell killing [1, 7] -14.9% | activity, negative = cell killing [1, 8] -7.76% | activity, negative = cell killing [1, 9] -20.5%
